According to PubChem BioAssay (EPA / NIEHS):
Records with an inconclusive call do not appear. Activity calls are given as the source filed them. How the source made its calls, unless noted: active means hit-call score of the fitted dose curve at least 0.9, where 1 is the maximum; inactive means score below 0.9.

Columns and labels:
[1] = CCTE_Shafer_MEA_acute_burst_number: CCTE's Neural Acute Assay for Single-Electrode Bursts, Shafer Lab (AID 2284013)
Procedure, shortened: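 Rat cortical cultures, DIV 13/15; 40 min baseline, then 40 min with compound 0.03-40 uM, 37 C. Spikes: 300-5000 Hz band-pass, threshold 8x rms noise. Readout = % change in single-electrode bursts vs baseline, loss-of-signal fit.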

[2] = CCTE_Shafer_MEA_acute_burst_duration_mean: CCTE's Neural Acute Assay for Mean Burst Duration, Shafer Lab (AID 2284014);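 further: hits are decreases in mean burst duration relative to DMSO controls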
Procedure, shortened: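 Primary rat cortical neurons on 16-electrode MEA wells, treated on DIV 13 or 15 with compound (0.03-40 uM; ≥3 wells each). 40-min baseline and 40-min exposure recordings at 37 C; percent change in mean burst duration per well versus DMSO.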

[3] = CCTE_Shafer_MEA_acute_per_burst_spike_number_mean: CCTE's Neural Acute Assay for Average Number of Spikes Per Burst, Shafer Lab (AID 2284015);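 further: hits are decreases in mean spikes per burst versus baseline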
Procedure, shortened: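 Percent change in mean spikes per single-electrode burst is compared between a 40 min baseline and a 40 min recording with compound (0.03-40 uM). Cultures were rat cortical neurons on MEA plates at DIV 13 or 15, recorded at 37 C, with DMSO as the negative control.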

[4] = CCTE_Shafer_MEA_acute_interburst_interval_mean: CCTE's Neural Acute Assay for Mean Interburst Interval, Shafer Lab (AID 2284016);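 further: percent change of mean interburst interval versus each well's own pre-dose baseline; curves fitted for decrease in interburst interval relative to DMSO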
Procedure, shortened: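 Percent change in mean single-electrode interburst interval was calculated per well from 40 min recordings before and after compound (0.03-40 uM). Recordings were made at 37 C on rat cortical cultures at DIV 13 or 15, with spikes detected at 8x rms threshold.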

[5] = CCTE_Shafer_MEA_acute_burst_percentage_mean: CCTE's Neural Acute Assay for Percentage of Spikes in a Burst, Shafer Lab (AID 2284017);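 on AC50: curve fitted for loss of signal so potency reflects decreased burst percentage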
Procedure, shortened: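 Well-level mean burst percentage from a 40-min recording after compound (0.03-40 uM) expressed as percent change from a 40-min baseline at 37C. Cultures: primary rat cortical neurons on MEA, dosed on DIV 13 or 15; fitted downward relative to DMSO.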

[6] = CCTE_Shafer_MEA_acute_per_network_burst_spike_number_std: CCTE's Neural Acute Assay for Standard Deviation of Number of Spikes in a Network Burst, Shafer Lab (AID 2284020);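 further: fitted for decrease in spike-number SD versus DMSO so actives lower it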
Procedure, shortened: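 Primary rat cortical neurons on 48-well MEAs (16 electrodes/well) recorded at DIV 13 or 15: 40-min baseline, then 40 min with compound (0.03-40 uM), 37 C. Value is percent change in SD of spikes per network burst, relative to DMSO.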

[7] = CCTE_Shafer_MEA_acute_per_network_burst_electrodes_number_mean: CCTE's Neural Acute Assay for Mean Number of Electrodes in a Network Burst, Shafer Lab (AID 2284021);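 further: curves fitted for decreases only so hits reduce electrodes per burst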
Procedure, shortened: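 Cultures of rat cortex neurons were exposed on DIV 13 or 15 to compounds at 0.03-40 uM in at least three wells each. Activity over 40 min before and 40 min after exposure at 37 C gave the percent change in electrodes per network burst.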

[8] = CCTE_Shafer_MEA_acute_network_burst_percentage: CCTE's Neural Acute Assay for Percentage of Network Bursts, Shafer Lab (AID 2284022);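 further: curves fitted for loss so actives lower network burst percentage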
Procedure, shortened: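 Cortical neurons from rat were grown over microelectrode arrays and used on day 13 or 15 in vitro. Wells with at least 10 active electrodes received test chemical at 0.03-40 uM. Activity during 40 min of exposure was compared with the preceding 40-min baseline.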

[9] = CCTE_Harrill_HTTr_CellCount_MCF7: CCTE's Cell Proliferation Assessment for the High-Throughput Transcriptomics (HTTr) Platform, Harrill Lab (AID 2284012; active means hit-call score of the fitted dose curve at least 0.9, where 1 is the maximum;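 further: cells exposed to compound for six hours; intended direction is loss of nuclei count meaning fewer cells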)
Procedure, shortened: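 MCF-7 cells were exposed for 6 h to an eight-point dilution series; Hoechst-labeled nuclei were counted by high content imaging. Curves were fitted bidirectionally against DMSO as negative control and baseline, with signal loss indicating reduced cell count.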

[10] = biological target: Estrogen receptor (Homo sapiens) (UniProt P03372); assay: CCTE_Deisenroth_AIME_96WELL_LUC_Active: CCTE's 96-well Estrogen Receptor Transactivation Assay with AIME metabolic competence (ERTA luciferase; metabolism positive), Deisenroth Lab (AID 2284023; active means hit-call score of the fitted dose curve at least 0.9, where 1 is the maximum)
Estrogen receptor (Homo sapiens), sequence (P03372 whole entry, looked up): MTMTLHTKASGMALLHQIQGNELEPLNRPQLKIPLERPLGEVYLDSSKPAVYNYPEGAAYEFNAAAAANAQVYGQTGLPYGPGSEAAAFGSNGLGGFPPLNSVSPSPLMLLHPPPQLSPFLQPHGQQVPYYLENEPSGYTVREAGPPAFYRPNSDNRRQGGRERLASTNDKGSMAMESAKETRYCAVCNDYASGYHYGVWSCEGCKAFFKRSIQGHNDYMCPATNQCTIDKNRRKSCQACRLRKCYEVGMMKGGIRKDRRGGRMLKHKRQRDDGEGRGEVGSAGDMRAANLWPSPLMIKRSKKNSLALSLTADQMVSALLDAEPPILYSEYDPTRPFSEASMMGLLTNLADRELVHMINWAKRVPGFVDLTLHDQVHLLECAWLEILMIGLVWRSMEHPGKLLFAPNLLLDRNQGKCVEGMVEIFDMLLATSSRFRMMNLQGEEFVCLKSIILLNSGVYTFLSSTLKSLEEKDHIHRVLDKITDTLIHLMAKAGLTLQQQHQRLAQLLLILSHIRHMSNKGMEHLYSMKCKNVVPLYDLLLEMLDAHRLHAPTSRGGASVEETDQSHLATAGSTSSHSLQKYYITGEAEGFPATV
Procedure, shortened: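 Chemicals pre-incubated 2 h with alginate-immobilized phenobarbital/beta-naphthoflavone-induced male Sprague Dawley rat liver S9, then medium transferred to VM7Luc4E2 cells for 24 h luciferase read-out. 10-point series 0.002 - 200 uM; fitted relative to 17beta-estradiol.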

Measured: AC50

CC(C)(c1cc(Br)c(O)c(Br)c1)c1cc(Br)c(O)c(Br)c1
active: [5] 19.1 µM
not listed: [9] | [10]
inactive: all other assays above

CC[C@@H]1C[C@H](N(Cc2cc(C(F)(F)F)cc(C(F)(F)F)c2)C(C)=O)c2cc(C(F)(F)F)ccc2N1C(=O)OC(C)C
active: [2] 4.21 µM
not listed: [9] | [10]
inactive: all other assays above

Clc1ccccc1C(c1ccccc1)(c1ccccc1)n1ccnc1
active: [1] 3.26 µM | [3] 5.84 µM | [5] 7.02 µM | [6] 6.71 µM | [7] 2.24 µM | [8] 5 µM
inactive: [2] | [4]

CN(C)c1ccc(C(=C2C=CC(=[N+](C)C)C=C2)c2ccc(N(C)C)cc2)cc1
active: [1] 0.348 µM | [5] 2.07 µM | [6] 2.78 µM | [8] 2.27 µM
not listed: [10]
inactive: all other assays above

c1ccc2ccccc2c1
inactive: [10]

Cc1cn([C@H]2C[C@H](N=[N+]=[N-])[C@@H](CO)O2)c(=O)[nH]c1=O
not listed: [9] | [10]
inactive: all other assays above

Cc1cc2c(cc1C(F)(F)F)N(C(=O)Nc1ccc(Oc3cccnc3C)nc1)CC2
not listed: [9] | [10]
inactive: all other assays above

CC(C)(C)c1cc(/C=C2\SC(N)=NC2=O)cc(C(C)(C)C)c1O
active: [4] 14.6 µM
not listed: [9] | [10]
inactive: all other assays above

CCCCOC(=O)c1ccc(O)cc1
active: [4] 31 µM | [5] 31.1 µM
not listed: [10]
inactive: all other assays above

CC1=CC(=O)/C(=C(/C)O)C(=O)O1
not listed: [9] | [10]
inactive: all other assays above

CN1C(=O)CC[C@H]1c1cccnc1
not listed: [9] | [10]
inactive: all other assays above

COc1cccc([C@H](O)C2CCN(CCc3ccc(F)cc3)CC2)c1OC
active: [1] 2.88 µM | [6] 6.88 µM
not listed: [9] | [10]
inactive: all other assays above

CCCCCc1ccc(N)cc1
inactive: [9]

CCCCCCCCCCCCO
inactive: [1] | [2] | [4] | [7]
active: [3] 20 µM | [5] 25.5 µM | [6] 26.7 µM | [8] 25.8 µM

O=C(OCCCCCCOC(=O)c1ccccc1)c1ccccc1
inactive: [9]

CCN(CC)C(=O)c1cc(S(=O)(=O)Cc2ccccc2)c(N2CCC(c3ccccc3)CC2)cc1N(CC)CCN(C)C
inactive: [1] | [4] | [6] | [7]
active: [2] 0.553 µM | [3] 1.54 µM | [5] 13 µM | [8] 13.3 µM

Clc1cc(Cl)c2c(c1)N=C1CCCCCN1C2
inactive: [9]

O=c1[nH]sc2ccccc12
active: [4] 34.3 µM | [5] 20 µM | [8] 7.94 µM
not listed: [9] | [10]
inactive: all other assays above

CO[C@H]1/C=C/O[C@@]2(C)Oc3c(C)c(O)c4c(O)c(c(/C=N/N5CCN(C)CC5)c(O)c4c3C2=O)NC(=O)/C(C)=C\C=C\[C@H](C)[C@H](O)[C@@H](C)[C@@H](O)[C@@H](C)[C@H](OC(C)=O)[C@@H]1C
active: [3] 12.5 µM
not listed: [9] | [10]
inactive: all other assays above

COc1cc(C(=O)NC2CCN(C)CC2)ccc1Nc1ncc2c(n1)N(C1CCCC1)CC(F)(F)C(=O)N2C
active: [2] 1.85 µM | [3] 29.9 µM | [4] 3.83 µM | [5] 15 µM | [6] 15.2 µM | [7] 5.23 µM | [8] 10.5 µM
inactive: [1]

CN(C)C(=O)C1(N2CCCCC2)CCN(CC[C@@]2(c3ccc(Cl)c(Cl)c3)CN(C(=O)c3ccccc3)CCO2)CC1
active: [1] 2.11 µM | [2] 1.81 µM | [3] 2.5 µM | [5] 19.4 µM | [6] 20.4 µM | [7] 22.4 µM | [8] 17.8 µM
inactive: [4]

NCc1cccc(C2CCN(C(=O)c3ccc(C#Cc4ccccc4F)o3)CC2)c1
active: [1] 8.95 µM | [3] 35.3 µM | [4] 4.14 µM | [5] 30.8 µM | [6] 20 µM | [7] 20 µM | [8] 31.4 µM
inactive: [9] | [2]

CN(C[C@@H](CC[N+]12CCC(C3CCCCC3)(CC1)CC2)c1ccc(Cl)c(Cl)c1)C(=O)c1cc(C(F)(F)F)cc(C(F)(F)F)c1
inactive: [4]
active: [1] 0.249 µM | [2] 1.19 µM | [3] 1.14 µM | [5] 8.36 µM | [6] 8.89 µM | [7] 5 µM | [8] 8.37 µM

Cc1c2ccccc2c(C)c2c1ccc1ccccc12
active: [4] 7.49 µM | [5] 29.7 µM
not listed: [9] | [10]
inactive: all other assays above

Cc1ccc2oc(CN(Cc3ccccc3)C(=O)Nc3c(F)cc(F)cc3F)c(-c3ccc(Cl)cc3)c2c1
inactive: [9]

Cc1cccc2ccccc12
inactive: [9]

O=C(O)c1ccccc1-n1cc(C(=O)O)c(=O)c2cc(Nc3c(F)cc(F)cc3Cl)c(Cl)cc21
active: [3] 20 µM
not listed: [9] | [10]
inactive: all other assays above

O=C1O[C@H]([C@@H](O)CO)C(O)=C1O
not listed: [10]
inactive: all other assays above

C[C@]12CC[C@@H]3c4ccc(O)cc4CC[C@H]3[C@@H]1CC[C@H]2O
not listed: [9] | [10]
inactive: all other assays above

CC(O)CC(C)(C)O (stereo not given)
not listed: [9] | [10]
inactive: all other assays above

c1ccc2n[nH]nc2c1
not listed: [9] | [10]
inactive: all other assays above

CC/C(=C(/CC)c1ccc(O)cc1)c1ccc(O)cc1
inactive: [1] | [2] | [4] | [6]
active: [3] 6.76 µM | [5] 10.6 µM | [7] 20 µM | [8] 10.5 µM

CCCCCCCCOC(=O)c1cc(O)c(O)c(O)c1
inactive: [2] | [3] | [4]
active: [1] 4.91 µM | [5] 5.8 µM | [6] 7.51 µM | [7] 8.24 µM | [8] 9.35 µM

OC12N=C(c3ccccc3)SC1Cc1cc(Cl)ccc12 (stereo not given)
inactive: [3] | [6] | [8]
active: [1] 6.49 µM | [2] 20 µM | [4] 6.48 µM | [5] 32.6 µM | [7] 32.5 µM

NC(=O)c1nc(-c2cccc(-c3cc(F)ccc3OCC(F)(F)C(F)(F)F)c2)n[nH]1
inactive: [2] | [4] | [7] | [8]
active: [1] 0.446 µM | [3] 4.11 µM | [5] 7.48 µM | [6] 37.4 µM

O=c1ccc2ccccc2o1
inactive: [10]

CC(=O)N1CCN(c2ccc(OC[C@H]3CO[C@](Cn4ccnc4)(c4ccc(Cl)cc4Cl)O3)cc2)CC1
active: [5] 33 µM
not listed: [9] | [10]
inactive: all other assays above

CCN(Cc1cccc(S(=O)(=O)O)c1)c1ccc(C(=C2C=CC(=[N+](CC)Cc3cccc(S(=O)(=O)O)c3)C=C2)c2ccccc2S(=O)(=O)[O-])cc1
not listed: [10]
inactive: all other assays above
